{
  "source": "PubChem BioAssay (NCATS)",
  "key": {"[1]": {"test": "Immunotoxin (SS1P) sensitization/mitigation study. Vehicle arm (DMEM) (AID 1159513); note: potency is the fitted concentration of half-maximal effect", "settings": "cell viability with vehicle (DMEM); series mostly up to 46.1 µM"}, "[2]": {"test": "qHTS profiling of the MIPE4 collection as inhibitors of Plasmodium falciparum (3D7) proliferation (AID 743344)", "settings": "P. falciparum 3D7 in erythrocytes, SYBR Green DNA fluorescence, 72 h; at 28.5 µM (top of the series)", "in_short": "(§1)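 Parasite DNA was quantified by SYBR Green I fluorescence (ex 485, em 535 nm) after overnight lysis in saponin/Triton buffer at room temperature. Cultures at 0.3% parasitemia and 2.5% hematocrit were first exposed to compound for 72 h at 37 C; signals were normalised to artemisinin (0.29 uM) and vehicle wells.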"}, "[3]": {"test": "qHTS profiling of the MIPE4 collection as inhibitors of Plasmodium falciparum (DD2) proliferation (AID 743345)", "settings": "P. falciparum Dd2 in erythrocytes, SYBR Green DNA, 72 h; at 28.5 µM (top of the series) unless noted", "in_short": "as §1"}, "[4]": {"test": "qHTS profiling of the MIPE4 collection as inhibitors of Plasmodium falciparum (DD2) proliferation (Rep 2) (AID 743346)", "settings": "P. falciparum Dd2 in erythrocytes, SYBR Green DNA, 72 h; at 28.5 µM (top of the series)", "in_short": "as §1"}, "[5]": {"test": "qHTS profiling of the MIPE4 collection as inhibitors of Plasmodium falciparum (HB3) proliferation (AID 743347)", "settings": "P. falciparum HB3 in erythrocytes, SYBR Green DNA, 72 h; at 28.5 µM (top of the series)", "in_short": "as §1"}, "[6]": {"test": "Immunotoxin (HA22) sensitization/mitigation study. Vehicle arm (PBS) (AID 1159510)", "settings": "cancer cells viability with PBS vehicle (HA22 study); series mostly up to 46.1 µM"}, "[7]": {"test": "High-throughput drug toxicity screening in the BPDCN cell line Cal-1 (AID 1224825)", "settings": "Cal-1 BPDCN cell viability, qHTS; at 45.8 µM (top of the series)", "in_short": "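Percent activity derived from CellTiter-Glo luminescence, scaling DMSO to 100% and 9.2 uM final bortezomib to 0%. BPDCN Cal-1 cells (500/well, RPMI plus 10% FBS) incubated with compounds 48 hours at 37C before reading.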"}, "[8]": {"test": "qHTS assay for measurement of the activity of small molecule inhibitors on Zika virus induced Caspase-3 activity in human iPSC derived neural progenitor cells (hNPCs) (AID 1224857; active = well fitted curve in the direction sought with a large enough effect; an effect the other way counts as inactive or inconclusive)", "settings": "hNPCs ZIKV-induced caspase-3/7, Caspase-Glo luminescence, 6 h; series mostly up to 45.7 µM", "in_short": "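After overnight (16–20 h) culture at 350 cells/well, hNPCs get compound, then ZIKV 2 FFU/cell one hour later. Six hours on, Caspase-Glo 3/7 is added and luminescence measured.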"}, "[9]": {"test": "qHTS assay for measurement of the activity of small molecule inhibitors on Zika virus induced Caspase-3 activity in human astrocytoma cells (AID 1224859; active = well fitted curve in the direction sought with a large enough effect; an effect the other way counts as inactive or inconclusive)", "settings": "SNB-19 ZIKV-induced caspase-3/7, luminescence, 6 h; series mostly up to 45.7 µM", "in_short": "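Inhibition of Zika-induced caspase-3/7 activity: SNB-19 cells, 1 h compound pretreatment, ZIKV 2 FFU/cell for 6 h at 37 C, Caspase-Glo luminescence read-out.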"}, "[10]": {"test": "qHTS Screen of the MIPE 4.0 Collection Against Ewings Sarcoma (RDES) (AID 1259252; active = well fitted curve in the direction sought with a large enough effect; an effect the other way counts as inactive or inconclusive)", "settings": "RD-ES Ewing sarcoma viability, CellTiter-Glo, 48 h; series mostly up to 45.8 µM", "in_short": "(§2)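 CellTiter-Glo luminescence after 48 h compound exposure (titration) gave viability; percent activity used DMSO-treated cells as no inhibition and medium-only wells as full inhibition. Cells grown in RPMI/5% FBS, dosed 4 h post-seeding.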"}, "[11]": {"test": "qHTS Screen of the MIPE 4.0 Collection Against Ewings Sarcoma (TC71) (AID 1259253; active = well fitted curve in the direction sought with a large enough effect; an effect the other way counts as inactive or inconclusive)", "settings": "TC71 Ewing sarcoma viability, CellTiter-Glo, 48 h; series mostly up to 45.8 µM", "in_short": "as §2"}, "[12]": {"test": "qHTS profiling for inhibitors of Plasmodium falciparum (HB3) proliferation (AID 743324; active = well fitted curve in the direction sought with a large enough effect; an effect the other way counts as inactive or inconclusive)", "settings": "Plasmodium falciparum HB3 blood-stage proliferation; at 28.7 µM (top of the series) unless noted", "in_short": "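SYBR Green fluorescence (485 ex/535 em) of lysed cultures, incubated overnight at room temperature in the dark, quantifies parasite DNA. Infected erythrocytes at 0.3% parasitemia and 2.5% hematocrit were exposed 72 h; values normalized to DMSO and 0.29 uM artemisinin controls.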"}, "[13]": {"test": "High-throughput drug toxicity screening in the BPDCN cell line Gen2.2 (AID 1224824)", "settings": "Gen2.2 BPDCN cells; at 45.8 µM (top of the series)", "in_short": "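Gen2.2, 500 cells/well, phenol red-free RPMI/10% FBS/Pen-Strep; 48 h cpd, 37 °C/5% CO2; CTG lum, 15 min RT. Norm: DMSO = 100%, bortezomib 9.2 uM final = 0%.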"}},
  "note": "Results filed as inconclusive are left out. Calls of active or inactive are those of the source. Unless noted, the rule behind the calls is not given here.",
  "data": [
    {"smiles": "CN(NC(=O)CC(=O)NN(C)C(=S)c1ccccc1)C(=S)c1ccccc1", "values": [
      {"measurement": "Potency", "setting": "[1]", "value": "inactive"}
    ]},
    {"smiles": "CC#C[C@]1(O)CC[C@H]2[C@@H]3CCC4=CC(=O)CCC4=C3[C@H](c3ccc(N(C)C)cc3)C[C@@]21C", "values": [
      {"measurement": "Potency", "setting": "[1]", "value": "23500 nM (active)"}
    ]},
    {"smiles": "COc1ccc2c(c[n+](C)c3c4cc5c(cc4ccc23)OCO5)c1OC", "values": [
      {"measurement": "parasite growth, % of DMSO control", "setting": "[2]", "value": 71.2, "unit": "%"},
      {"measurement": "parasite growth remaining, % of DMSO control (lower = more inhibition)", "setting": "[3]", "value": 74.8, "unit": "%"},
      {"measurement": "parasite growth, % of control (lower = inhibition)", "setting": "[4]", "value": 99, "unit": "%"},
      {"measurement": "growth, % of control", "setting": "[5]", "value": 104, "unit": "%"},
      {"measurement": "Potency", "setting": "[6]", "value": "1320 nM (active)"},
      {"measurement": "Potency", "setting": "[1]", "value": "8330 nM (active)"},
      {"measurement": "viability (% of control)", "setting": "[7]", "value": 3.4, "unit": "%"},
      {"measurement": "Potency", "setting": "[8]", "value": "inactive"},
      {"measurement": "Potency", "setting": "[9]", "value": "inactive"},
      {"measurement": "Potency", "setting": "[10]", "value": "4690 nM (active)"},
      {"measurement": "Potency", "setting": "[11]", "value": "9350 nM (active)"}
    ]},
    {"smiles": "O=C1CCCC2=C1C(c1[nH]ncc1Cl)N=C(Nc1nc3ccccc3o1)N2", "note": "(stereo not drawn)", "values": [
      {"measurement": "Potency", "setting": "[1]", "value": "inactive"}
    ]},
    {"smiles": "Nc1nc(-c2nn(Cc3ccccc3F)c3ncccc23)nc(N)c1N1CCOCC1", "values": [
      {"measurement": "remaining proliferation (% of control), lower = more inhibition", "setting": "[12]", "value": 67.6, "unit": "%"},
      {"measurement": "parasite growth remaining, % of DMSO control (lower = more inhibition)", "setting": "[3]", "value": 91.1, "unit": "%"},
      {"measurement": "parasite growth, % of control (lower = inhibition)", "setting": "[4]", "value": 60.8, "unit": "%"},
      {"measurement": "growth, % of control", "setting": "[5]", "value": 51.5, "unit": "%"},
      {"measurement": "Potency", "setting": "[6]", "value": "inactive"},
      {"measurement": "Potency", "setting": "[1]", "value": "inactive"}
    ]},
    {"smiles": "CC(C)(C)c1[nH]cnc1C=c1[nH]c(=O)c(=Cc2ccccc2)[nH]c1=O", "values": [
      {"measurement": "remaining proliferation (% of control), lower = more inhibition", "setting": "[12]", "value": 37.2, "unit": "%"},
      {"measurement": "parasite growth remaining, % of DMSO control (lower = more inhibition)", "setting": "[3]", "value": "41.8% [at 57.5 µM]"},
      {"measurement": "Potency", "setting": "[6]", "value": "7.4 nM (active)"},
      {"measurement": "Potency", "setting": "[1]", "value": "11.8 nM (active)"}
    ]},
    {"smiles": "CC(C)(C)C(=O)Oc1ccc2c(c1)nc(NC(=O)c1cccc([N+](=O)[O-])c1)n2CCCO", "values": [
      {"measurement": "Potency", "setting": "[1]", "value": "inactive"}
    ]},
    {"smiles": "C=CCON=C(C[C@H]1O[C@@H]2O[C@]3(C)CC[C@@H]4[C@H](C)CC[C@@H]([C@H]1C)[C@@]24OO3)[C@H]1O[C@@H]2O[C@]3(C)CC[C@H]4[C@H](C)CC[C@@H]([C@@H]1C)[C@@]24OO3", "values": [
      {"measurement": "remaining proliferation (% of control), lower = more inhibition", "setting": "[12]", "value": 0.0213, "unit": "%"},
      {"measurement": "parasite growth, % of DMSO control", "setting": "[2]", "value": 21.6, "unit": "%"},
      {"measurement": "parasite growth remaining, % of DMSO control (lower = more inhibition)", "setting": "[3]", "value": 7.38, "unit": "%"},
      {"measurement": "parasite growth, % of control (lower = inhibition)", "setting": "[4]", "value": 16.3, "unit": "%"},
      {"measurement": "growth, % of control", "setting": "[5]", "value": 64.2, "unit": "%"},
      {"measurement": "Potency", "setting": "[6]", "value": "16.6 nM (active)"},
      {"measurement": "Potency", "setting": "[1]", "value": "235 nM (active)"},
      {"measurement": "cell viability, % of control (lower = more cytotoxic)", "setting": "[13]", "value": 19.7, "unit": "%"},
      {"measurement": "viability (% of control)", "setting": "[7]", "value": 23.2, "unit": "%"},
      {"measurement": "Potency", "setting": "[8]", "value": "inactive"},
      {"measurement": "Potency", "setting": "[9]", "value": "inactive"},
      {"measurement": "Potency", "setting": "[10]", "value": "469 nM (active)"},
      {"measurement": "Potency", "setting": "[11]", "value": "418 nM (active)"}
    ]}
  ]
}
